Test results: PubChem BioAssay (Tox21)
Records with an inconclusive call do not appear. Values without a mark were called inactive. Active and inactive are the calls of the source. Calls come from the whole dose curve; as a rule, active = well fitted activation curve with a large enough effect in the signal ratio in the repeat runs (not every such curve was filed as active); inconclusive = weak or mixed curves, or effect the other way; inactive = no such curve, though single readings can be large or run the other way; the % refers to the signal ratio.

assay: qHTS assay for small molecule agonists of the antioxidant response element (ARE) signaling pathway (AID 743202); conditions: HepG2 ARE-bla reporter, beta-lactamase FRET, 16 h; series mostly up to 73.3 µM; activation: at the top concentration
Description: U.S. Tox21 Program National Center for Advancing Translational Sciences [NCATS] NIH Chemical Genomics Center [NCGC] U.S. Environmental Protection Agency [EPA] National Institutes of Environmental Health Sciences [NIEHS] National Toxicology Program [NTP] U.S. Food and Drug Administration [FDA] Tox21 Assay Overview: Oxidative stress has been implicated in the pathogenesis of a variety of diseases ranging from cancer to neurodegeneration. The antioxidant response element (ARE) signaling pathway plays an important role in the amelioration of oxidative stress. The CellSensor ARE-bla HepG2 cell line (Invitrogen) can be used for analyzing the Nrf2/antioxidant response signaling pathway. Nrf2 (NF-E2-related factor 2) and Nrf1 are transcription factors that bind to AREs and activate these genes. The CellSensor ARE-bla Hep G2 cell line contains a beta-lactamase reporter gene under control of the Antioxidant Response Element (ARE) stably integrated into HepG2 cells. The activation of the report gene under culture conditions can be detected by fluorescence intensity. This cell line has been used to screen the Tox21 10K compound library to identify agonists that induce oxidative stress.
Tox21 Assay Protocol Summary: The ARE-bla cells were dispensed at 2,000 cells/5 ul/well in 1536-well black wall/clear bottom plates using a Multidrop dispenser. After the assay plates were incubated at a 37 C/5% CO2 incubator for 5 hours, 23 nL of compounds dissolved in DMSO, positive controls or DMSO only was transferred to the assay plate by a pin tool. The plates were incubated at 37 C for 16 hours. After 1 uL of LiveBLAzer B/G FRET substrate was added using a Flying Reagent Dispenser, the plates were incubated at room temperature for 2 hours, and fluorescence intensity was measured by an Envision plate reader.
% is set by controls: 0 for no effect and ±100 for the full control effect; potency is the fitted concentration of half-maximal effect.

First: COCCOC
Second: CCCCCCCCCOC(C)=O
The “activation” value of the first is lower: -3.01% for the first, 9% for the second.

First: COC(=O)c1cc(Cl)ccc1NS(=O)(=O)C(F)(F)F
Second: Nc1ccc(Cl)cc1[N+](=O)[O-]
The “activation” value of the first is lower: 3.37% for the first, 4.58% for the second.

First: O=C(O)c1cccnc1C(=O)O
Second: C/C(=N/NC(=O)c1ccncc1)C(=O)O
The “activation” value of the first is higher: 18.3% for the first, 0.24% for the second.

Going from CCC(C)(O)CCC=C(C)C (stereo not given) to C/C=C(\C)C(=O)OCCC(C)CCC=C(C)C (stereo not given), the “activation” value falls from -0.341% to -1.39%.

Compared with Cn1c(=O)c2c(ncn2CC(=O)O)n(C)c1=O, CC1=CC(=O)CC(C)(C)C1(O)/C=C/C(C)=C\C(=O)O (stereo not given) is higher in “activation” value: -2.93% for the first, -0.392% for the second.

Going from COc1ccc([C@@H]2Sc3ccccc3NC(=O)[C@@H]2O)cc1 to CCOC(=O)c1ccccc1OC, the “activation” value falls from 1.66% to -9.24%.

First: CCCCCCCC/C=C\CCCCCCCC(=O)OC
Second: CCCCCCOC(=O)CCCCCCCC(=O)OCCCCCC
The “activation” value of the first is higher: 0.065% for the first, -1.53% for the second.

First: CCC(C(=O)OCCOCCN(CC)CC)c1ccccc1 (stereo not given)
Second: Nc1c(I)cc(I)c(C(=O)N(CCC(=O)O)c2ccccc2)c1I
The “activation” value of the first is lower: 0.142% for the first, 0.299% for the second.

Going from CC1(C)O[C@@H]2C[C@H]3[C@@H]4CCC5=CC(=O)C=C[C@]5(C)[C@H]4[C@@H](O)C[C@]3(C)[C@]2(C(=O)CO)O1 to CC(=O)OCC(=O)[C@@]12OC(C)(C)O[C@@H]1C[C@H]1[C@@H]3C[C@H](F)C4=CC(=O)C=C[C@]4(C)[C@@]3(F)[C@@H](O)C[C@@]12C, the “activation” value rises from -3.34% to 1.4%.

First: O=C(NCCCN1CCOCC1)c1ccc(Cl)cc1
Second: NC(=O)Cn1c(=O)cc(CCN2CCN(c3nccc4sccc34)CC2)c2ccc(F)cc21
The “activation” value of the first is lower: -2.9% for the first, 2.45% for the second.

Going from COc1ccc(CCC(=O)c2c(O)cc(O[C@@H]3O[C@H](CO)[C@@H](O)[C@H](O)[C@H]3O[C@@H]3O[C@@H](C)[C@H](O)[C@@H](O)[C@H]3O)cc2O)cc1O to CO[C@H]1O[C@H](CO)[C@@H](O)[C@H](O)[C@H]1O, the “activation” value rises from -4.01% to 2.11%.

Going from N#C[C@@H]1C[C@@H]2C[C@@H]2N1C(=O)[C@@H](N)C12CC3CC(CC(O)(C3)C1)C2 to CC(C)C(=O)O, the “activation” value falls from -1.2% to -12.1%.

First: Cc1ccccc1N1C(=O)c2cc(S(N)(=O)=O)c(Cl)cc2NC1C (stereo not given)
Second: Cc1ccc(S(=O)(=O)NC2CCCCC2)cc1
The “activation” value of the first is lower: -9.43% for the first, 2.37% for the second.

For C1COCO1, the “activation” value was -2%.

Compared with CCCCC/C(=C\c1ccccc1)CO, CC(=O)Nc1ccccc1C is lower in “activation” value: 8.81% [at 94.8 µM] for the first, -18.5% [at 94.8 µM] for the second.

Going from CC(=O)Nc1ccc(N)cc1 to O=C(Nc1ccccc1)Nc1ccccc1, the “activation” value rises from -1.62% [at 94.8 µM] to 10.6% [at 94.8 µM].

Compared with C[C@@H]1C[C@H]2[C@@H]3CCC4=CC(=O)C=C[C@]4(C)[C@@]3(F)[C@@H](O)C[C@]2(C)[C@@]1(O)C(=O)CO, CC(COc1ccc(C(C)(C)C)cc1)OS(=O)OCCCl (stereo not given) is higher in “activation” value: -8.16% [at 94.8 µM] for the first, -1.46% [at 94.8 µM] for the second.

In the case of CC(C)=CC=O, the “activation” value is reported as 1.08% [at 94.8 µM].

With NC(=O)N(O)[C@@H]1C=C[C@H](Oc2cccc(Oc3ccc(F)cc3)c2)C1 the Potency was 17200 nM (active).
For O=C(Nc1ccc([N+](=O)[O-])cc1)Nc1ccc([N+](=O)[O-])cc1, the Potency was 2660 nM (active).
With Cc1cc2nc3ccc(=[N+](C)C)cc-3sc2cc1N the Potency was 2110 nM (active).
In the case of COC(=O)Nc1nc2ccc(C(=O)c3cccs3)cc2[nH]1, the Potency is reported as 750 nM (active).

With CN1CCN(c2c(F)cc3c(=O)c(C(=O)O)cn4c3c2OCN4C)CC1 the “activation” value was -1.9% [at 34.3 µM].

Compound [O]=[Bi] has an activation of -9.19% [at 8.36 µM].
